“And” between values parts separate entries of the source, which are not always exact repeats. Equal entries are not always repeated. Hit rate of the full screen: of about 5,500 compounds, about 2,000 (36%) were called active. Roughly 18% stayed inconclusive and do not appear here. No stated cut-off is given here; in the data, active means normalized growth mostly below about 0.91 (no sharp cut-off); inconclusive means no clear call, values can overlap the other calls; inactive means mostly above about 0.92. This is one part of the list.
Test: chemical genetic growth profiling, strain panel (AID 1159580);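 further: tested at 20 µM; growth read once vehicle control cultures reached saturation at 30 °C; 1 = growth at the plate median or of vehicle wells; lower values mean less growth of the strain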
Conditions: S. cerevisiae deletion strains, growth OD

Measured: normalized growth

Nc1ccncc1
inactive: locus YAL013W, strain DEP1, hits give low values 1.02 and 1.01 | locus YAL021C, strain ccr4, hits give low values 0.996 | locus YAL026C, strain drs2, hits give low values 1 | locus YAL030W, strain snc1, hits give low values 0.997 | locus YAL040C, strain CLN3, hits give low values 0.997 | locus YBL061C, strain skt5, hits give low values 0.99 | locus YBR009C, strain hhf1, hits give low values 1 | locus YBR021W, strain FUR4, hits give low values 1.02 | locus YBR023C, strain chs3, hits give low values 0.993 | locus YBR171W, strain sec66, hits give low values 0.979 | locus YBR229C, strain ROT2, hits give low values 0.985 | locus YBR231C, strain swc5, hits give low values 0.994 | locus YBR279W, strain paf1, hits give low values 0.998 | locus YCL011C, strain gbp2, hits give low values 0.995 | locus YCL016C, strain dcc1, hits give low values 1 | locus YCL029C, strain bik1, hits give low values 0.973 | locus YCL061C, strain MRC1 (second series), hits give low values 1 | locus YCL061C, strain MRC1, hits give low values 0.99 | locus YCL069W, strain vba3, hits give low values 0.998 | locus YCR088W, strain abp1, hits give low values 0.981 | locus YDL005C, strain med2, hits give low values 0.991 | locus YDL035C, strain GPR1, hits give low values 1.03 | locus YDL040C, strain nat1, hits give low values 0.989 | locus YDL074C, strain BRE1, hits give low values 1.05 | locus YDL101C, strain DUN1, hits give low values 1.01 | locus YDL134C, strain PPH21, hits give low values 1.02 | locus YDL185W, strain tfp1, hits give low values 0.981 | locus YDL192W, strain arf1, hits give low values 0.98 | locus YDR001C, strain nth1, hits give low values 0.991 | locus YDR069C, strain doa4, hits give low values 1 | locus YDR101C, strain arx1, hits give low values 0.972 | locus YDR137W, strain rgp1, hits give low values 1 | locus YDR150W, strain NUM1, hits give low values 1.02 | locus YDR159W, strain sac3, hits give low values 1 | locus YDR162C, strain NBP2, hits give low values 1.01 | locus YDR195W, strain ref2 1.01 | locus YDR297W, strain sur2, hits give low values 1 | locus YDR318W, strain mcm21, hits give low values 0.955 | locus YDR334W, strain swr1, hits give low values 0.997 | locus YDR335W, strain msn5, hits give low values 0.997 | locus YDR363W, strain ESC2, hits give low values 1.01 | locus YDR388W, hits give low values 0.965 | locus YDR392W, strain spt3, hits give low values 0.994 | locus YDR502C, strain sam2, hits give low values 0.968 | locus YEL003W, strain gim4, hits give low values 1 | locus YEL037C, strain rad23, hits give low values 0.989 | locus YEL061C, strain CIN8 (second series), hits give low values 0.994 | locus YEL061C, strain CIN8, hits give low values 1.01 | locus YER002W, strain NOP16, hits give low values 1.01 | locus YER015W, strain faa2, hits give low values 0.995 | locus YER016W, strain bim1, hits give low values 0.995 | locus YER110C, hits give low values 0.973 | locus YER111C, strain swi4, hits give low values 0.987 | locus YER155C, strain BEM2 (second series), hits give low values 0.947 | locus YER155C, strain BEM2, hits give low values 1.01 | locus YER167W, strain BCK2, hits give low values 1.02 | locus YFR010W, strain ubp6, hits give low values 0.996 | locus YGL078C, strain dbp3, hits give low values 0.982 | locus YGL086W, strain mad1, hits give low values 0.975 | locus YGL167C, strain pmr1, hits give low values 0.992 | locus YGL173C, strain kem1, hits give low values 0.99 | locus YGL227W, strain vid30, hits give low values 0.98 | locus YGL240W, strain doc1, hits give low values 1 | locus YGL248W, strain PDE1, hits give low values 1.02 | locus YGL253W, strain hxk2, hits give low values 1 | locus YGR078C, strain PAC10, hits give low values 1.02 and 1.01 | locus YGR135W, strain pre9, hits give low values 0.971 | locus YGR229C, strain SMI1, hits give low values 1.01 and 1 | locus YGR252W, strain gcn5, hits give low values 0.92 | locus YHR013C, strain ard1, hits give low values 0.999 | locus YHR027C, strain rpn1, hits give low values 0.998 | locus YHR030C, strain SLT2, hits give low values 1.01 and 0.98 | locus YHR079C, strain IRE1 (second series), hits give low values 0.965 | locus YHR079C, strain IRE1, hits give low values 0.961 | locus YHR094C, strain hxt1, hits give low values 0.974 | locus YHR129C, strain ARP1, hits give low values 1.01 | locus YHR142W, strain chs7, hits give low values 0.993 | locus YHR200W, strain rpn10, hits give low values 0.96 | locus YIL066C, strain RNR3, hits give low values 1.03 | locus YIL073C, strain SPO22, hits give low values 0.993 | locus YIL125W, strain kgd1, hits give low values 0.991 | locus YIR030C, strain dcg1, hits give low values 0.975 | locus YJL092W, strain hpr5, hits give low values 0.99 | locus YJL095W, strain BCK1 (second series), hits give low values 0.991 | locus YJL095W, strain BCK1, hits give low values 0.978 and 0.981 | locus YJL115W, strain asf1, hits give low values 0.984 | locus YJL129C, strain trk1, hits give low values 0.988 | locus YJL134W, strain LCB3, hits give low values 1.01 | locus YJL154C, strain vps35, hits give low values 0.992 | locus YJL164C, strain tpk1, hits give low values 1.01 | locus YJL166W, strain qcr8, hits give low values 0.989 | locus YJL168C, strain set2, hits give low values 0.963 | locus YJL187C, strain SWE1 (second series), hits give low values 1.03 | locus YJL187C, strain SWE1, hits give low values 1 | locus YJR043C, strain POL32, hits give low values 1 | locus YJR066W, strain TOR1, hits give low values 0.917
